This is an account of results in PubChem BioAssay (NCI).

Holding throughout (assay): NCI-60 one-dose screen, 48 h (100 = growth as untreated, 0 = no growth, -100 = all killed)
Test [1] has as its system NCI-H23 lung. Particulars: 10 µM unless noted.
Test [2] concerns NCI-H226 lung. Particulars: 10 µM unless noted.
Test [3] concerns NCI-H322M lung. The following applies: 10 µM unless noted.
For test [4], the system named is NCI-H460 lung. Particulars: 10 µM unless noted.
Test [5] has as its system HOP-92 NSCLC. The following applies: 10 µM.
For test [6], the system named is A549/ATCC NSCLC. Particulars: 10 µM unless noted.
For test [7], the system named is 786-0 renal. The following applies: 10 µM unless noted.
The test system of test [8] is COLO 205 colon. The following applies: 10 µM unless noted.
The subject of test [9] is DU-145 prostate. Particulars: 10 µM unless noted.
Test [10] has as its system K-562 leukemia. The following applies: 10 µM unless noted.
Test [11] has as its system MDA-MB-231 breast. The following applies: 10 µM unless noted.
Test [12] concerns RXF 393 renal. The following applies: 10 µM unless noted.
Test [13] deals with SF-268 CNS. The following applies: 10 µM unless noted.
Test [14] concerns SF-295 CNS. The following applies: 10 µM unless noted.
For test [15], the system named is SF-539 CNS. The following applies: 10 µM unless noted.
For test [16], the system named is UACC-257 melanoma. The following applies: 10 µM unless noted.
The test system of test [17] is M14 melanoma. The following applies: 10 µM unless noted.
For test [18], the system named is NCI-H522 lung. The following applies: 10 µM.
Test [19] relates to MALME-3M melanoma. The following applies: 10 µM unless noted.

This is part of a sample that, as a whole, favours compounds with a hit. Of some 83,000 tested, about 20% had one in any assay.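 Results are percent growth after 48 hours of single-concentration exposure. 100 means growth as in untreated cells, lower positive values show inhibition; negative values down to -100 show cell death.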 A number with no mark means an inactive call. The source made the active and inactive calls. Rule for the calls: active = growth percent below 10; inactive = the rest.

In the case of `CC(=O)c1nn(-c2ccc(C)cc2)cc1C(=O)c1cc2c(ccc3ccccc32)oc1=O`, the growth is 91.2% in test [1]; 90.1% in test [2]; 91.5% in test [3]; 100% in test [4]; 77.6% in test [5]; 96.8% in test [6]. Moreover, the growth is 93.4% in test [7]; 107% in test [8]; 110% in test [9]; 81.2% in test [10]; 73% in [11]; 126% in test [12]. Besides, the growth was 99.5% in [13]; 92.1% in test [14]; 94.1% in test [15]; 104% in test [16]; 91.3% in test [17].

`Nc1cc(N)c2nc(NCCc3ccc(Cl)c(Cl)c3)cnc2c1`: the growth in test [1] was 63.8%; in [2] it was 61.4%; in [3], -3.74% (active); in test [4], 71.9%; in [5], -54.9% (active); in test [6], 71.1%. In addition, the growth is 37.5% in [7]; 5.65% (active) in [8]; 101% in [9]; -23.1% (active) in [10]; -23.5% (active) in test [11]; 51.1% in test [12]. For the same molecule, the growth in test [13] is 30.8%; in test [14], 89.4%; in [15], 89.6%; in [16] it was 90.4%.

Turning to `O=C(/C=C/c1ccc(Br)cc1)c1ccccc1`, the growth in [1] is 97.9%; in test [2] it was 90.8%; in test [3] it was 106%; in test [5] it was 96.2%; in test [18] it was 77.8%; in test [6], 73%. In addition, the growth was 85.1% in test [7]; 109% in [8]; 95.6% in test [9]; 59.4% in [10]; 104% in test [19]; 101% in test [11]. In addition, the growth in test [12] is 98.7%; in test [13], 90.9%; in test [14], 96.7%; in [15] it was 100%; in test [16] it was 84.3%; in test [17], 87.6%.

`Cc1ccc(OCCn2ccc(=O)n(CCOc3ccc(Cl)cc3C(=O)c3cc(C)cc(C)c3)c2=O)cc1`: the growth was 54.4% in test [1]; 62.9% in test [2]; 84.1% in test [3]; 45.9% in [5]; 23.3% in test [18]; 41.7% in [6]. In addition, the growth in [7] is 57.4%; in test [9] it was 73.3%; in test [10], 13.2%; in [19], 51.9%; in test [11] it was 46.8%; in test [12] it was 41.5%. Also, the growth in test [13] was 49.7%; in test [14], 51.1%; in [15] it was 53.7%; in test [16], 64.3%; in [17] it was 24.7%.

For the molecule `CC(=N\N=C(N)N)/C(=N/N=C(N)N)c1ccccc1`, the growth was 43.1% in [1]; 91.4% in test [2]; 76.4% in test [3]; 95.2% in [5]; 86.2% in [6]; 101% in test [7]. Moreover, the growth in test [8] is 6.49% (active); in test [9], 51.7%; in [10], 91.3%; in [19], 99.2%; in test [11] it was 116%; in test [12], 104%. Moreover, the growth is 99.1% in [14], 74.6% in [15], 93.2% in [16] and 88.6% in test [17].

In the case of `CCOC(=O)C1CCCN1C(=O)C1(NC(C)=O)CCCC1` (stereo not given), the growth in test [1] is 100%; in [2] it was 104%; in [3], 91.3%; in test [4], 98.2%; in test [5], 84.7%; in test [6] it was 101%. In addition, the growth is 102% in [7]; 105% in [8]; 103% in [9]; 110% in test [10]; 96.7% in test [19]; 121% in test [11]. The growth in test [12] is 110%; in test [14], 104%; in test [15] it was 95.8%; in test [16] it was 102%; in [17] it was 95.2%.

`COc1ccc(-c2nc(SCC(C)C)nc(Nc3ccccc3)c2C#N)cc1`: the growth in [1] is 86.3%; in test [2], 83%; in test [3], 70.8%; in [5], 88%; in test [18], 88.3%; in [6], 48%. In addition, the growth in test [7] was 51.9%; in [9], 100%; in test [10] it was 82.1%; in [19], 96%; in test [11], 93.5%; in test [12], 98.8%. Besides, the growth in [13] was 87.9%; in [14], 77.1%; in [15] it was 70.5%; in test [16] it was 83.8%; in test [17], 95.8%.

Regarding `CC1(C)Oc2cc3oc(=O)ccc3cc2C[C@@H]1OCCOS(=O)(=O)c1ccc(C#N)cc1`, the growth in test [1] was 91.8%; in test [2], 87.8%; in [3], 105%; in test [4], 93%; in test [5], 91.4%; in test [6] it was 92.5%. In addition, the growth was 100% in test [7]; 103% in [9]; 93.6% in test [19]; 94.5% in [11]; 89.2% in test [13]; 87.7% in test [14]. Also, the results for the growth in [15], in [16] and in [17] were 96.6%, 84.2% and 98.4%, respectively.

Regarding `O=C(Oc1ccccc1)c1ccccc1Cl`, the growth is 104% in test [1]; 106% in test [2]; 104% in test [3]; 103% in test [4]; 90.1% in [5]; 99.9% in [6]. Also, the growth in test [7] was 101%; in [8], 104%; in test [9], 114%; in [10], 107%; in test [19], 101%; in test [11], 111%. Further, the growth is 110% in [12]; 110% in test [14]; 94.2% in test [15]; 102% in test [16]; 102% in test [17].
